B2AR arrestin = recruits beta-arrestin to the human beta2-adrenergic receptor; P07550; beta-arrestin recruitment to beta2AR, cell-based reporter; Potency, µM (doses to about 46.1 µM), for the others: at the top dose activation, actives largely listed as activators; actives 0.02% (n = 330,000);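 also: 0% = DMSO controls and full agonism = EC100 isoproterenol or metaproterenol; nearly all actives have a fitted effect of over 65% in size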
BRCA1 expr up = BRCA1 expression activation; Potency, µM (highest dose often 46.1 µM), for inactives: top-dose activation, actives largely listed as activators; AID 624202; actives 1.1% (n = 380,000); MCF7-BRCA1-FFLuc reporter, luminescence, 48 h; response scale: scaled: vehicle 0%, 10 µM genistein 100%; also: nearly all actives have a fitted effect of over 80% in size
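Cells: MCF7-BRCA1-FFLuc, 2000/well. Exposure: 48 h, 37 °C, 5% CO2. Read: luminescence, 15 min post-substrate. Controls: genistein 10 microM (maximal activation), DMSO (neutral).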
ERG-DNA inh = ERG Ets/DNA interaction inhibition; fluorescence polarization, His-ERG Ets domain / labelled DNA; Potency, µM (top dose mostly 76.9 µM), inactives show at the highest dose FP activity, negative = inhibition, actives largely listed as inhibitors; actives 0.028% (n = 370,000); AID 624246; active = well fitted inhibition curve with a large enough effect in the polarisation, with a control signal flat; inconclusive = small, poorly fitted or top-dose-only effect, or effect the other way, or a change in a side signal; inactive = no such curve, though single readings can be large or run the other way; the % refers to the polarisation;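 also: polarization taken with two DNA probes labelled with fluorescein and Texas red; % of control where 0% means no effect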
Target sequence (P11308 whole entry, looked up, the tested form may be a part): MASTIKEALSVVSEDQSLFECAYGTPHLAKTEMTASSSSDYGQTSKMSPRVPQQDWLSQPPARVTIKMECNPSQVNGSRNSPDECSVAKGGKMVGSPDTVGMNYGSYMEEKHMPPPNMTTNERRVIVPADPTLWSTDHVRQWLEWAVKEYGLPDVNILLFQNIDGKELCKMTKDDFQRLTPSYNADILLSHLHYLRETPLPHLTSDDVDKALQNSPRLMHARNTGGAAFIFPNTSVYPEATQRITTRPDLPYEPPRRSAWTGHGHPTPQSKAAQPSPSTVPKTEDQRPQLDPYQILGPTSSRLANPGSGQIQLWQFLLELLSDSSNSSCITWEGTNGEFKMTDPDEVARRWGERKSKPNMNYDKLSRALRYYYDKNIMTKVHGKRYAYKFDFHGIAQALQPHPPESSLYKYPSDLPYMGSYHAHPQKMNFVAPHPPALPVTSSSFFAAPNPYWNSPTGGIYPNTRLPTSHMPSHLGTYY
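His-tagged ERG Ets domain (1 uM in the protein solution; 300mM KCl, 50mM Tris-HCl, 1mM EDTA, 1mM DTT, pH 7.5) received compound, then a probe mix of 5 nM fluorescein-DNA and 100nM Texas-615-DNA. Fluorescence polarization was read for both dyes.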
Mito fusion yeast = inhibitors of mitochondrial division or activators of mitochondrial fusion; S. cerevisiae fusion-defective mutant growth rescue, CellTiterGlo 48 h; Potency, µM (highest dose often 46.1 µM), without a hit: at the highest dose growth rescue (activation), usual class: activators; actives 0.23% (n = 320,000); AID 485298; also: % of control where 0% means no effect; nearly all actives have a fitted effect of over 45% in size
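Yeast fusion mutant, YPEG (non-fermentable carbon), compound, 48 h at 37C non-permissive; CellTiterGlo added, 10 min RT, luminescence read. Rescued growth = division inhibition.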
* hit, by the source's call; ? = inconclusive; nt = not tested or not shown. An excerpt weighted towards active compounds, which were near 1.2% of everything screened. Unless noted, calls follow the shape of the dose curve; as a rule, active = well fitted curve in the direction sought with a large enough effect; inconclusive = small, poorly fitted or top-dose-only effect, or another doubt; inactive = no such curve, though single readings can be large; an effect the other way counts as inactive or inconclusive. Potency is read from the fitted curve at half-maximal effect.

SMILES	B2AR arrestin	BRCA1 expr up	ERG-DNA inh	Mito fusion yeast
CSCCC(NC(=O)c1ccco1)C(=O)NC1CCC(C)CC1 (stereo not drawn)	13%	3.5µM*	10%	nt
CCc1ccc2c(COC(=O)c3n[nH]c4ccccc34)cc(=O)oc2c1	0%	-2%	0%	14%
COc1cccc(NC(=O)c2cnc[nH]2)c1	0%	67%	0%	2%
Cc1ccc(NC(=O)C2CCCN2S(=O)(=O)c2cccc3nsnc23)c(Br)c1 (stereo not drawn)	nt	nt	6%	nt
COc1ccc(S(=O)(=O)N2CCC(n3c(C(F)(F)F)nc4cccnc43)CC2)cc1OC	nt	nt	-1%	nt
COc1ccc(Cn2c(=O)c3ccccc3n3c(-c4ccc(C)cc4)nnc23)cc1	nt	nt	6%	nt
Cc1ccc(C)c(NC(=O)c2cc(S(=O)(=O)N3CCCc4ccccc43)ccc2F)c1	nt	nt	-9%	nt
CCn1c2c(c(=O)n3ncc(C(=O)Nc4ccc(F)cc4Cl)c13)CN(Cc1ccc(OC)cc1)CC2	nt	nt	4%	nt
OC(c1ccc(F)cc1)c1ncc(-c2ccccc2Cl)[nH]1 (stereo not drawn)	nt	11µM*	nt	nt
O=C(c1cc(C2CC2)nn1-c1ccccc1)N1CCN(Cc2ccc(Cl)cc2)CC1	0%	-36%	-3%	20µM*
CC(C)(C)n1ncc2c(=O)n(CC(=O)c3ccc(Cl)cc3)cnc21	-1%	2.2µM*	-3%	1%
CN1CCCC1CCNc1ccc2oc3ccccc3c(=O)c2c1 (stereo not drawn)	0%	1.3µM*	-6%	6%
Cc1cc(NC(=O)CSc2nc3ccsc3c(=O)n2Cc2ccccn2)n[nH]1	0%	5.6µM*	-14%	2%
COCCn1c(C)cc(C(=O)COC(=O)c2ccc(NC(=O)CC#N)cc2)c1C	0%	2.8µM*	7%	3%
COc1ccc(NC(=O)c2ccc3c(c2)N(C)CCS3)cc1	0%	10µM*	-3%	0%
COc1cccc(C(=O)N=c2sc3cc(S(C)(=O)=O)ccc3n2C)c1	0%	6.3µM*	-6%	-5%
CCOc1ccc(/C=C/C(=O)c2ccccc2)cc1	0%	13µM*	-2%	-8%
CN(c1cnn(-c2ccccc2)c(=O)c1Cl)n1cccc1	0%	11µM*	-1%	13%
Fc1ccc(NC(=S)Nc2nccs2)cc1	11%	3.2µM*	-7%	0%
S=C(NCCc1ccccc1)NC1CCCCCC1	0%	?	-5%	6%
CSc1ccc(CCNC(=O)c2ccc(CS(=O)(=O)c3ccc(Br)cc3)o2)cc1	nt	nt	-1%	nt
Cc1cc2ncc(-c3ccccc3)nc2cc1C	1%	?	-3%	-18%
Cc1c(C(=O)O)cccc1-c1ccc(/C=N/n2cnnc2)o1	0%	101%	3%	6%
O=C(CSc1nnc(C2CCCCC2)o1)Nc1ccccc1Cl	0%	10µM*	-11%	1%
O=C1Cc2c([nH]c3ccc(Br)cc23)-c2ccccc2N1	nt	-76%	25%	7.3µM*
SMILES	B2AR arrestin	BRCA1 expr up	ERG-DNA inh	Mito fusion yeast
Cc1ccccc1NC(=O)c1sc2nc3n(c(=O)c2c1C)N=C(c1ccccc1)CS3	nt	nt	0%	nt
O=C(O)c1ccccc1C(=O)Nc1ccc(-n2ccc(C(F)(F)F)n2)cc1	0%	-4%	4%	0%
CCOC(=O)c1cc(-c2ccc(C)cc2)n(CC(=O)Nc2ccc(OC)cc2OC)c1C	nt	45%	1%	nt
Cc1nc2ccc(C(=O)OCc3ccccc3Br)cc2nc1C	0%	7.1µM*	nt	1%
CCOC(=O)N1CCN(C(=O)CSCc2ccc(Cl)cc2)CC1	0%	42%	15%	4%
CS(=O)(=O)c1ccccc1COC(=O)Nc1ccc(Cl)cc1	0%	61%	nt	-2%
CCOc1ccccc1CNC(=O)c1cnc2sc(N3CCCC3)nn2c1=O	nt	nt	-4%	nt
C/C(=N\NC(=O)c1ccccc1)c1cccc(Br)c1	0%	10µM*	-1%	4%
CN(C)/C=C(/C(=O)c1ccccc1Cl)S(=O)(=O)c1ccccc1	nt	3%	4%	nt
COc1cccc2cc(-c3cn4ccc(C)cc4n3)c(=O)oc12	nt	7.1µM*	-8%	nt
Cn1c(=S)c2[nH]c(SCCN3CCCC3)nc2n(C)c1=O	16µM*	-7%	-14%	-25%
CCOc1ccc(/C=C/C(=O)Nc2ccccc2C(F)(F)F)cc1	0%	104%	-1%	-5%
CC1CCN(C(=S)NCCc2ccccc2)CC1	0%	7.1µM*	-5%	3%
Cc1cccc(NS(=O)(=O)c2ccc3c(c2)CCN3C(=O)C2CC2)c1C	nt	0%	2%	nt
O=C(CS(=O)(=O)c1cccc2nsnc12)N1CCN(c2cccc(C(F)(F)F)c2)CC1	nt	-20%	-2%	nt
COC(=O)c1ccc(NC(=O)Nc2ccc(F)cc2F)cc1	0%	3.2µM*	13%	2%
CCOc1cc(-c2nc(-c3ccc(-c4ccc(OC)cc4)nc3OC)no2)cc(OCC)c1OCC	nt	nt	-2%	nt
COc1ccc(C(=O)Nc2nnc(-c3ccccc3)s2)cc1	0%	7.1µM*	-3%	1%
CCNC(=O)c1cc2ccccc2o1	-1%	0%	10%	-1%
Cc1ccc(OCc2ccc(C(=O)Nc3ccc(S(N)(=O)=O)cc3)o2)cc1	0%	10µM*	0%	1%
CCN(CC(=O)Nc1ccc2c(c1)OCCO2)C(=O)c1ccc(Cl)cc1Cl	0%	1.8µM*	-4%	1%
COc1ccc(N2CCN(c3cnc4ccccc4n3)CC2)cc1	0%	?	3%	3%
COc1cc2c(NC3CCN(C(C)C)CC3)nc(N3CCCN(C)CC3)nc2cc1OCCCN1CCCC1	nt	-61%	nt	nt
O=C(CNc1ccc2ccccc2c1)N/N=C/c1cc2ccccc2nc1Cl	0%	-41%	-4%	14µM*
Cc1[nH]c2ccccc2c1C(=O)C(C)Sc1nc2ccccc2c(=O)n1Cc1cccnc1 (stereo not drawn)	nt	8%	nt	nt
SMILES	B2AR arrestin	BRCA1 expr up	ERG-DNA inh	Mito fusion yeast
CC(C)CSc1nsc(N)n1	0%	13µM*	nt	6%
O=C(Oc1cccc(Nc2ncnc3ccccc23)c1)c1ccccc1Cl	0%	-24%	1%	?
COc1ccccc1NC(=O)Nc1ccc2c(c1)CCC2	0%	2.8µM*	16%	-8%
O=C(NNC(=O)c1ccccc1Cl)c1cccs1	0%	?	-3%	3%
O=C(NCCc1ccccc1)C(=O)NC1CCCCC1	0%	4µM*	nt	-1%
CCN(CC)C(=O)c1sc2c(c1C)c(=O)n(CCc1ccccc1)c(=O)n2Cc1ccc(C)cc1	nt	nt	1%	nt
COC(=O)Cn1c(=NC(=O)c2cccc(OC)c2)sc2cc(OC)ccc21	0%	10µM*	0%	3%
COC(=O)c1sc2cccc(F)c2c1S(=O)(=O)Nc1cc(C)c(Cl)cc1OC	nt	nt	3%	nt
COc1ccc(C(=O)c2ccc(OC)cc2O)c(O)c1	0%	10µM*	3%	4%

Assay outcomes (PubChem)
